# In PubChem BioAssay (NCATS):
# Results filed as inconclusive are left out. Unmarked numbers belong to inactive results. Active and inactive are the calls of the source. Calls come from the whole dose curve; as a rule, active = well fitted inhibition curve with a large enough effect; inconclusive = small, poorly fitted or top-dose-only effect; inactive = no such curve, though single readings can be large or run the other way.
# Assay: qHTS for Inhibitors of the Aldehyde Dehydrogenase Family (ALDH1A2, ALDH1A3, ALDH2, ALDH3A1) (AID 2061307); note: nearly all actives have a fitted effect of over 50% in size; for Potency: test system not described further here
# Details: ALDH inhibition qHTS; series mostly up to 50.3 µM; activity change, negative = inhibition: at the top concentration
# % is set by controls: 0 for no effect and ±100 for the full control effect; potency is the fitted concentration of half-maximal effect.
Compound,"activity change, negative = inhibition",Potency
CCc1ccc(-n2c(=O)c3cccnc3n2CC(=O)N(CC)c2cccc(C)c2)cc1,-10.4%,–
COc1ccc(C2=NS(=O)(=O)N(C)C(C(=O)Nc3ccc(OC(F)(F)F)cc3)=C2)cc1,–,7.94 µM (active)
CN(Cc1ccc(-c2ccc(C#N)cc2)o1)c1ccc(N2CCN(C(=O)OC(C)(C)C)CC2)cc1,–,1.79 µM (active)
O=C(CSc1nc2ncccc2o1)Nc1ccc(Cl)cc1F,0.404%,–
O=C(NCCc1nc2ccccc2n1CCCc1ccccc1)C1CCCCC1,-13.1%,–
Cc1ccc(NC(=O)CSc2nc3ccccc3nc2N2CCOCC2)cc1,–,25.1 µM (active)
Cc1ccc(OCCn2c(CCNC(=O)c3ccccc3N)nc3ccccc32)cc1,–,1.13 µM (active)
Cc1ccnc(NC(=S)N2CCNCC2)c1,-18.4%,–
CN(C)CCCNc1cc(O)c2ncccc2c1,0%,–
Cc1ccnc(NC(=S)N2CCN(c3ccc(Cl)cc3Cl)CC2)c1,-19.6%,–
O=C(NCc1ccccc1)c1csc(N2CCN(c3ccc(Cl)cc3)CC2)n1,–,2.82 µM (active)
Cc1ccc(C)n1-c1cccc(C(=O)O)c1,–,5.65 µM (active)
CCc1nnc2sc(-c3ccc(C)c(NC(=O)c4ccc(-c5cccc(Cl)c5)o4)c3)nn12,–,12.6 µM (active)
Cc1cc(NC(=O)Nc2nnc(-c3ccncc3)s2)ccc1Br,–,11.3 µM (active)
CCc1ccc(-c2nn3c(C)nnc3s2)cc1NC(=O)c1ccc(-c2cccc(Cl)c2)o1,–,25.1 µM (active)
CCn1cnc2c(Nc3ccc(CC(=O)N=C(N)N)cc3)nc(C#N)nc21,11.7%,–
CC(=O)C1CCC2(C)C3=C(CCC12C)C1(C)CCC(=O)C(C)(C)C1CC3 (configuration not stated),-63.9% [at 34.4 µM],–
